From PubChem BioAssay
Shown are actives, neighbours in structure and some others; about 5.7% of the full set was active somewhere.
AHR act = human AHR activation. P35869. AHR-responsive luciferase reporter cells, luminescence. activation, % at 5 µM. actives 2.5% (n = 320,000); in the data active = activation above about 47%;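 note: 0% = vehicle wells and 100% = reference agonist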
Target sequence (P35869 whole entry, looked up): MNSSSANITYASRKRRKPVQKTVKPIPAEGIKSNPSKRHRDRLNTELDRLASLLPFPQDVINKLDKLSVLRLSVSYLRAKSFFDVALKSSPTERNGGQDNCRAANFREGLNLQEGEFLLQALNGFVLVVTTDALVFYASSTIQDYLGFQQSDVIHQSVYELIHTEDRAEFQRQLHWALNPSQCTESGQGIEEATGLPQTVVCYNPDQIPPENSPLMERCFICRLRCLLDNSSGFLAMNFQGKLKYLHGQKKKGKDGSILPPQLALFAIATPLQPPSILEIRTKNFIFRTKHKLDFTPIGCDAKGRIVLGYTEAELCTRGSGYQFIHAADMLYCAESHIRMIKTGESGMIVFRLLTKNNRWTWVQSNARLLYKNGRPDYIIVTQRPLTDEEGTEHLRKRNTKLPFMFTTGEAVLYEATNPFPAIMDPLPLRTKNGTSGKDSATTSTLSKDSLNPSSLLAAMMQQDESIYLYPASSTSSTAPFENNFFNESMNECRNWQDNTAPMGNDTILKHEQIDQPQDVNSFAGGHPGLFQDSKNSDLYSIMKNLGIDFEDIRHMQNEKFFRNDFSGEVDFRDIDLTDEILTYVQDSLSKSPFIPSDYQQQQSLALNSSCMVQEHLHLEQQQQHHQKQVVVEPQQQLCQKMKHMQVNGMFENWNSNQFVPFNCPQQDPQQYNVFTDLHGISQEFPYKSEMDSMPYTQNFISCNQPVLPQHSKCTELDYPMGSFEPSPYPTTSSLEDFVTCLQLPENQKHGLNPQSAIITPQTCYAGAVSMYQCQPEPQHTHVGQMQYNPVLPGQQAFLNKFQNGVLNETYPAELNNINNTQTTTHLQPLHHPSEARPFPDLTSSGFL
DAX1 inh-1 = DAX1 (NR0B1) inhibition, primary screen | HEK293T StAR-luciferase reporter, SF-1/DAX-1 repression relief | inhibition, % at 6.8 µM | actives 1.1% (n = 370,000);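 active = inhibition above the mean over all tested compounds plus 3 SD, cut at about 3.6% in these data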;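 note: 0% = DAX-1 cells with DMSO and 100% = cells lacking DAX-1 with DMSO; higher inhibition means more luminescence from relief of DAX-1 repression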
DAX1 inh-2 = inhibitors of human orphan nuclear receptor DAX1 (NR0B1); actives 0.99% (n = 340,000); P51843; HEK293 Gal4-DAX1 luciferase reporter, luminescence; inhibition, % at 6.75 µM;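 active = inhibition above the mean over all tested compounds plus 3 SD, cut at about 4.2% in these data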;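 note: 0% = DAX1-transfected cells with DMSO and 100% = empty-vector control cells with DMSO; inhibition shows as a rise in luminescence from relieved DAX1 repression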
hgDAF-12 ag = agonists of H. glycines DAF-12 nuclear receptor; activation, % at 6.8 µM; HEK293 GAL4-hgDAF12 UAS-luciferase reporter, agonist luminescence; normalized to butyrate control; actives 1.8% (n = 370,000);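 active = activation above a cutoff set at the mean of all screened compounds plus 3 SD, cut at about 10% in these data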;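 note: 0% = DMSO wells and 100% = sodium butyrate wells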
ssDAF-12 act = S. stercoralis DAF-12 activation, primary screen. HEK293 ssDAF-12/GRIP1 lit1-tk-luc reporter, luminescence; % of 3 µM dafachronic acid response. activation, % at 6.8 µM. AID 652126. actives 1% (n = 370,000);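 active = activation above the mean over all tested compounds plus 3 SD, cut at about 0.9% in these data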;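 note: 0% = DMSO-only wells and 100% = 3 µM delta7-dafachronic acid wells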
hcDAF-12 act = activators of H. contortus DAF-12 nuclear receptor; actives 1.4% (n = 370,000); activation, % at 6.8 µM; HEK293 hcDAF-12 lit1-tk-luc reporter, luminescence; 0% DMSO, 100% Δ7-dafachronic acid; AID 652067;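 active = activation above the mean of all tested compounds plus 3 SD, cut at about 5.5% in these data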;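 note: 100% = response to 3 µM Δ7-dafachronic acid high control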
Starred values were filed as active, the others as inactive; . = no result given.

SMILES	AHR act	DAX1 inh-1	DAX1 inh-2	hgDAF-12 ag	ssDAF-12 act	hcDAF-12 act
O=C1NC(c2ccncc2)Nc2ccccc21 (configuration not stated)	12	1	-1	1	-2	-1
CN=Cc1nc(-c2ccccc2)oc1O	21	2	2	8	0	1
CCOc1ccccc1NC(=O)N1CCC(c2nc3ccccc3[nH]2)CC1	3	-1	1	3	0	0
c1ccc(N/N=C(\Cc2ncc[nH]2)c2ccccc2)cc1	14	2	2	0	-1	2
Nc1nc(NCCCN2CCOCC2)nc(Nc2ccc(Cl)cc2)c1[N+](=O)[O-]	74*	1	.	0	-2	0
O=C(Nc1cnccn1)Nc1ccccc1F	61*	1	0	2	-1	-2
O=C(Nc1ccccn1)c1ccccc1	.	3.9*	2	8	-1	1
COC(=O)c1sccc1NC(=O)Nc1ccc(Cl)c(Cl)c1	16	1	4	11*	0	4
Cc1cc(OCc2cc(C(=O)N(C)CCOc3ccccc3)no2)cc(C)c1Cl	2	-1	1	0	-1	-2
COc1ccc(C)cc1NC(=O)C(=O)NCc1ccncc1	50*	0	1	0	-1	-1
O=C(Nc1ccc(Cl)cc1)c1ccco1	21	0	5.2*	4	0	2
COC(=O)c1ccccc1NC(=O)NCc1ccc2c(c1)OCO2	2	0	1	0	-1	-1
Cc1ccc2nc(CCc3ccc(N)cc3)[nH]c2c1	52*	1	2	11*	0	2
Cc1ccc2oc(=O)c3cc(C(=O)NCCCN4CCC(C)CC4)sc3c2c1	.	-4	.	-3	-1	-3
CCCCCC(=O)N(Cc1ccccc1)c1c(N)n(CCOC)c(=O)[nH]c1=O	-1	1	0	-2	-1	-2
COC(=O)[C@]12CCCCC=C1N(Cc1ccccc1)C(=O)[C@H](CC(=O)NCc1cccs1)C2	.	0	.	-3	-1	-1
COc1ccc(Nc2nc(N)nc(CSC(=S)N3CCN(C)CC3)n2)cc1	17	-1	2	4	5.4*	0
O=C(Nc1ccc(S(=O)(=O)N2CCOCC2)cc1)C1CC(=O)N(c2ccc(F)cc2)C1 (configuration not stated)	-1	0	1	2	-1	1
O=c1cc(-c2ccccc2)nc(SCc2ccccc2F)[nH]1	23	0	-1	0	-1	0
CC1CC(C)(C)NC2(CCCC2)N1 (configuration not stated)	.	0	2	4	-1	0
CC(=O)c1ccc(NC(=O)Nc2cccc(Cl)c2)cc1	-3	3	2	13*	1	3
O=C(CSc1ccc(Br)cc1)NC1CCCCCC1	2	0	0	3	1.9*	0
FC(F)(F)C(F)(F)C(F)(F)c1nc2nc(Cl)c(Cl)nc2[nH]1	.	0	1	1	0	2
CCOc1ccc(NS(=O)(=O)c2cc(NC(=O)CCC(=O)c3cccs3)ccc2Cl)cc1	1	0	5.8*	-3	-2	-4
COc1ccc(CNC(=O)[C@H](C)NC(=O)C2CCN(C(=O)[C@@H](N)Cc3ccccc3)CC2)cc1	1	1	6.1*	6	-1	-1
SMILES	AHR act	DAX1 inh-1	DAX1 inh-2	hgDAF-12 ag	ssDAF-12 act	hcDAF-12 act
O=C(Nc1ccc(S(=O)(=O)NCc2ccccc2)cc1)Nc1ccc2c(c1)OCO2	52*	.	-1	.	.	.
CCOC(=O)N1CCC(=NNc2nc3ccccc3s2)CC1	28	1	2	10	0	5.8*
CNC(=O)c1cc(S(=O)(=O)N2CC(C)OC(C)C2)ccc1N1CCCCC1 (configuration not stated)	.	0	0	0	-1	0
Cc1ccc(S(=O)(=O)N2CCCC(C(=O)NCCc3ccccc3)C2)cc1 (configuration not stated)	0	0	1	1	-1	-1
Cc1ccc(O)c(Nc2ncnc3ccc([N+](=O)[O-])cc23)c1	50*	0	0	3	-1	3
CN(C)CCN1C(=O)c2cccc3cc([N+](=O)[O-])cc(c23)C1=O	.	-7	6.9*	-5	0	6.5*
Cc1ccc(-n2nc3c(=O)n(C(C)C(=O)NC4CC4)nc(C)c3c2C)cc1 (configuration not stated)	2	-1	0	1	0	0
COc1cc(/C=N/NS(=O)(=O)c2ccc(C)cc2)ccc1OCc1ccc(C(=O)O)cc1	0	3	-6	13*	0	3
c1ccc(CCn2nnc3ccccc32)cc1	17	2	6.3*	8	-1	3
CCC(C)N1CCCC1C(=O)Nc1c(C)cc(C)cc1C (configuration not stated)	-1	-1	1	-1	-1	0
CC(=O)c1cccc(NC(=O)c2c(-c3c(F)cccc3Cl)noc2C)c1	2	-1	0	0	-2	-1
C[C@H](CO)N1C[C@H](C)[C@@H](CN(C)S(C)(=O)=O)Oc2ccc(NC(=O)Cn3cnnn3)cc2C1=O	1	0	0	-1	-1	-1
CCc1ccc(NC(=O)CSc2nnc(Cc3cccn3C)n2-c2ccc(OC)cc2)cc1	4	1	4.7*	-2	0	0
O=C(Nc1nc(-c2ccccc2)cs1)c1cccnc1	-4	0	0	1	-1	-2
Cn1c2ccccc2c(=O)c2ccc(C#Cc3ccccn3)cc21	4	0	.	0	-1	-1
Cn1c(N)c(-c2nc3cccnc3n2C)sc1=S	51*	0	4.2*	-1	-1	0
COc1ccc2[nH]c(N=Nc3ccccc3C)c(O)c2c1	65*	0	1	9	0	6.5*
Cc1ccccc1OC(=O)C1C(c2ccccc2)C(C(=O)O)C1c1ccccc1 (configuration not stated)	-1	0	5.0*	3	0	5
O=c1cc(-c2ccncc2)oc2ccccc12	-7	2	-1	6	-2	-2
O=C(Nc1ccc2nc(-c3ccc(Br)o3)[nH]c2c1)c1ccco1	-13	0	0	2	1	0
CSc1nnc2c3ccccc3c3ccccc3c2n1	.	0	1	-1	1.2*	3
Cc1ccc(/C=N/NC(=O)C2(C)CC2(Br)Br)cc1 (configuration not stated)	8	0	-1	-1	2.0*	0
Cc1ccc(Sc2ncccc2C(=O)NCc2cc([N+](=O)[O-])ccc2O)cc1C	.	-1	0	2	-1	-2
c1ccc(Cc2c(-c3ccccc3)nc3c4ccccc4ccn23)cc1	.	0	1	2	0.9*	5
COC(=O)C1CN(Cc2ccc(F)cc2)CCS(=O)(=O)N1Cc1cn(Cc2ccc(C)cc2)nn1 (configuration not stated)	.	0	.	-3	0	1
